# Sa ugtP lethal: growth inhibition of ugtP-null S. aureus, primary screen, RN4220 ugtP deletion, OD600; 16 h; growth inhibition, % (no concentration beside the values); actives 0.54% (n = 330,000); AID 1259309, 2017; in the data active means growth inhibition above about 68%
# Mtb BioA inh: M. tuberculosis BioA enzyme inhibitors, primary screen, biochemical, plate reader, single point, HTS; 7,8-diaminopelargonic acid synthase BioA (Mycobacterium tuberculosis); purified M. tuberculosis BioA enzyme; inhibition, % at 9.99 µM; actives 0.096% (n = 360,000); AID 602481, 2012; in the data active means inhibition above about 40%
# Mtb hypoxia inh: PubChem AID 1159583; M. tuberculosis hypoxia-regulated fluorescent reporter, fluorescence; fluorescence inhibition, % (no concentration beside the values); actives 0.1% (n = 300,000); in the data active means fluorescence inhibition mostly above about 23%, no sharp cut-off; inactive means mostly below about 17%
# Sa RN4220 lethal: growth inhibition of S. aureus RN4220, primary screen, OD600 | 16 h | inhibition, % (no concentration beside the values) | actives 0.33% (n = 330,000) | AID 1259311, 2017; in the data active means inhibition above about 85%
# TcdB GH inh: TcdB glycohydrolase inhibitors, primary screen, biochemical, single point, plate reader | Toxin B (Clostridioides difficile), P18177 | TcdB glycohydrolase enzymatic assay | inhibition, % at 9.99 µM | actives 0.24% (n = 350,000) | AID 652162, 2013; in the data active means inhibition above about 10%
# Yp Topo-I inh: Yersinia pestis topoisomerase I inhibitors, primary screen, biochemical, cleavage product accumulation, plate reader, single point; activity, % at 10 µM; actives 0.064% (n = 360,000); DNA topoisomerase I (Yersinia pestis CO92); Y. pestis Topo-I cleavage product accumulation; in the data active means activity above about 50%, passing the limit was not always enough
# Numbers stand for hits; - = inactive; . = no result shown. A selection: hits, their analogues and other compounds. The true share with any hit is near 0.75%.
SMILES,Sa ugtP lethal,Mtb BioA inh,Mtb hypoxia inh,Sa RN4220 lethal,TcdB GH inh,Yp Topo-I inh
COc1cccc(-c2noc(Cn3nc(C(=O)O)c4ccccc4c3=O)n2)c1,-,-,-,-,-,54
O=C1NC(Cc2ccccc2)c2nc3ccccc3c(=O)n2-c2cc3ccccc3cc21 (centres undefined),.,-,.,.,-,51
C=CCc1c(C)nc(SC)nc1Nc1ccc(C(C)=O)cc1,-,54,.,-,.,-
O=C(CSc1ccccc1Cl)c1ccco1,87,-,-,-,.,-
O=C(Cc1ccncc1)N1CC[C@@H]2[C@H](CO)Nc3ccc(Br)cc3[C@@H]21,.,-,.,.,.,.
OCC[n+]1ccc(C=Cc2c[nH]c3ccccc23)cc1,-,.,-,-,.,.
Fc1ccc(-c2cc(C(F)(F)C(F)F)[nH]n2)cc1,86,-,-,-,-,-
Cc1ccc(-c2nc(N)sc2-c2ccccc2)cc1C,96,.,-,-,.,-
COc1ccc(N2C(=O)/C(=C/c3ccc(N(C)C)o3)C(=O)NC2=S)cc1,-,-,-,-,-,-
CN(C)CCn1nnnc1SCC1=C(C(=O)O)N2C(=O)C(NC(=O)Cc3csc(N)n3)C2SC1 (centres undefined),100,.,-,100,.,.
O=C1CC2(CCN(C(=O)C3CC(=O)N(c4ccccc4)C3)CC2)Oc2ccccc21 (centres undefined),-,-,-,-,-,-
O=C(O)c1ccccc1SSc1ccccc1C(=O)O,-,-,-,-,-,-
CC1NC(=O)NC1CCCCCC(=O)O (centres undefined),-,.,-,-,.,.
O=C(Cn1nc(C(=O)O)c2ccccc2c1=O)Nc1cc(Cl)cc(Cl)c1,-,-,-,-,-,-
O=C1CN(/N=C/c2ccc([N+](=O)[O-])o2)C(=O)N1,.,-,.,.,-,-
CCCCCCCCn1c2c(c(=N)c3ccccc31)CCC2,98,.,-,98,-,-
CN1CCN(c2ccc(Cl)cc2NC(=O)c2nn(-c3ccccc3)c(=O)c3ccccc23)CC1,-,-,-,-,.,-
COC(=O)C(Cc1ccccc1)NC(=O)C1CC1C(NC(=O)OCc1ccccc1)c1ccccc1 (centres undefined),-,.,-,-,.,.
CCn1cc(C(=O)NCc2ccco2)c(=O)c2cc(F)c(N3CCN(C(=O)c4ccco4)CC3)cc21,-,-,.,-,.,-
CCC(=Nc1ccccc1O)C1=C(O)CC(c2ccccc2)CC1=O (centres undefined),-,-,70,-,-,-
COc1cc(/C=C/C(=O)OCC(=O)N(C)Cc2ccccc2)cc(OC)c1OC,-,-,-,-,-,-
Cc1ccc([N+](=O)[O-])cc1N(CC(=O)Nc1ccc(S(=O)(=O)Nc2cccc(C(F)(F)F)c2)cc1)S(C)(=O)=O,-,-,-,88,.,-
Nc1ccc(OCCCc2c(N)nc(N)nc2N)cc1,.,-,.,.,12,-
Cc1ccc(F)cc1NC(=O)CN1C(=O)NC(C)(c2ccc3c(c2)OCCO3)C1=O (centres undefined),-,-,-,-,-,-
O=C(C[C@H]1CC[C@H]2[C@@H](COC[C@H](O)CN2C(=O)Nc2ccc(Cl)c(Cl)c2)O1)NCc1ccncc1,.,-,.,.,13,.
SMILES,Sa ugtP lethal,Mtb BioA inh,Mtb hypoxia inh,Sa RN4220 lethal,TcdB GH inh,Yp Topo-I inh
CCOC(=O)C(O)(c1ccc(NC(=S)NC(=O)c2ccc(Cl)cc2Cl)cc1)C(F)(F)F (centres undefined),83.7,.,-,-,.,-
Cc1c(N2C(=O)/C(=C/c3ccc(N(C)C)cc3)N(C)C2=S)c(=O)n(-c2ccccc2)n1C,-,-,40,-,-,-
COc1ccc(C=CC(=O)Nc2cc(S(=O)(=O)N3CCCCC3)ccc2N2CCCCC2)cc1OC,-,.,-,-,.,.
CCOC(=O)C1=C(C)Nc2sc(C(=O)c3ccc(OC)cc3)c(N)c2C1c1ccc(C(=O)OC)cc1 (centres undefined),-,-,-,-,-,-
C[CH2][Hg][S]c1ccccc1C(=O)O,98,-,-,100,-,-
O=c1ccc2ccccc2c2ccccc12,.,.,.,.,-,.
COc1cccc(C=NNC(=O)CNC(=O)c2ccncc2)c1O,-,.,-,-,.,.
COc1ccccc1-c1sc2cc3c(cc2c1C#Cc1cncn1C)OCO3,90,-,-,-,-,-
